The values that follow come from PubChem BioAssay (NCATS).

Inconclusive results are not listed. A call without a number means that no potency is given here. Active and inactive are the calls of the source. The call rests on the fitted dose curve; in most records, active means well fitted inhibition curve with a large enough effect; inconclusive means small, poorly fitted or top-dose-only effect; inactive means no such curve, though single readings can be large or run the other way.

One test is described as follows: qHTS assay for measurement of the activity of small molecule inhibitors on Zika virus induced Caspase-3 activity in human iPSC derived neural progenitor cells (hNPCs) (AID 1224857). Further: nearly all actives have a fitted effect of over 65% in size. The note with it: hNPCs ZIKV-induced caspase-3/7, Caspase-Glo luminescence, 6 h; series mostly up to 45.7 µM. A digest of the protocol:
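Caspase-3/7 induction by a 6-hour ZIKV infection was quantified with a luminescent Caspase-Glo 3/7 reagent incubated 30 minutes at room temperature. Compounds were preincubated with hNPCs for 1 hour; inhibition was calculated against uninfected and infected control wells.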
Regarding `Cc1nc(N)nc(N)c1-c1ccc(Cl)c(Cl)c1`, the Potency result was “inactive”.
On the same count and under the same terms, with `CC(C)CCCC(C)NCCC(C)C` (configuration not stated) the entry was “inactive”; with `O=C(c1ccco1)N1CCNCC1`, “inactive”.
Same read-out and setting: in the case of `CCCCCCCCCCCCCCCCCCN(C)C` it was “inactive”; in that of `Cc1cnc(NS(=O)(=O)c2ccc(N)cc2)nc1`, “inactive”.
Same read-out and setting: in the case of `COc1cc2c(cc1OC)CN(C(=O)[C@H](C)N[C@@H](CCc1ccccc1)C(=O)O)[C@H](C(=O)O)C2` it was “inactive”; in that of `Cc1onc(-c2c(Cl)cccc2Cl)c1C(=O)Cl`, “inactive”.
With `COc1ccccc1N1CCN(CC(O)COc2cc(OC)c(OC)c(OC)c2)CC1` (configuration not stated), the Potency result was “inactive”.
On the same count and under the same terms, with `Cc1ccc(C(=O)C(=O)O)cc1C` the entry was “inactive”.
The same measure, in the same setting: with `C/C(=N/NC(=O)c1ccncc1)C(=O)O` the entry was “inactive”; with `Cc1ccc(-c2ccccc2C#N)cc1`, “inactive”.
The same measure, in the same setting: with `CCCCCCOC(=O)NC(=N)c1ccc(NCc2nc3cc(C(=O)N(CCC(=O)OCC)c4ccccn4)ccc3n2C)cc1` the entry was “inactive”.
Consider `Cc1cc(CCCOc2c(C)cc(-c3noc(C(F)(F)F)n3)cc2C)on1`, for which the Potency result was “inactive”.
The same measure, in the same setting: with `NS(=O)(=O)c1ccc(N2CCCCS2(=O)=O)cc1` the entry was “inactive”; with `Cc1cccc(OCC(O)CNC(C)(C)C)c1C` (configuration not stated), “inactive”; with `CCCCOCCOC(=O)c1cccnc1`, “inactive”.
On the same count and under the same terms, in the case of `CC[C@@]1(O)C(=O)OCc2c1cc1n(c2=O)Cc2c-1nc1ccccc1c2/C=N/OC(C)(C)C` it was “inactive”; in that of `Nc1ccc(C(=O)N2CC3CC(CN(Cc4ccccc4)C3)C2)cc1`, “inactive”; in that of `CC(=O)N(CC(=O)N(C)C)c1ccccc1`, “inactive”.
Still for that read-out and setting: in the case of `CCCN(CCC)C(=O)C(CCC(=O)OCCCN1CCN(CCOC(=O)Cc2c(C)n(C(=O)c3ccc(Cl)cc3)c3ccc(OC)cc23)CC1)NC(=O)c1ccccc1` (configuration not stated) it was “inactive”; in that of `CN1N=C(C(N)=O)CCC1=O`, “inactive”; in that of `CC(C)Cc1ccc(C(C)C(=O)OCc2ccccn2)cc1` (configuration not stated), “inactive”.
Regarding `O=C1CC(c2ccc(Cl)cc2)CC(=O)N1`, the Potency result was “inactive”.
The same measure, in the same setting: with `O=C1NC(c2ccccc2)(c2ccccc2)C(=O)N1COP(=O)(O)O` the entry was “inactive”; with `Cc1ccc(C(=O)Oc2ccc(C(O)CNC(C)(C)C)cc2OC(=O)c2ccc(C)cc2)cc1` (configuration not stated), “inactive”.
As for `CN(C)CCN(Cc1ccsc1)c1ccccn1`, the Potency result was “inactive”.
`COc1ccc2c(c1)c(CC(=O)OC/C=C(\C)CC/C=C(\C)CCC=C(C)C)c(C)n2C(=O)c1ccc(Cl)cc1`: the Potency entry is “inactive”.
Same read-out and setting: with `Cc1ccc(CCn2c3c(c4cc(Cl)ccc42)CN(C)CC3)cn1` the entry was “inactive”; with `COc1ccc(CCC(C)=O)cc1`, “inactive”.
As for `CCOC(=O)c1cc(=O)c2c(OCC(COc3cccc4oc(C(=O)OCC)cc(=O)c34)OC(=O)[C@@H](N)CCCCN)cccc2o1`, the Potency result was “inactive”.
The same measure, in the same setting: in the case of `CN(C)CCOC(c1ccccc1)c1ccc(Br)cc1` (configuration not stated) it was “inactive”; in that of `COC(=O)c1ccc(NC(C)=O)cc1OC`, “inactive”; in that of `CCN1CCCC1CN` (configuration not stated), “inactive”.
`C/C(=N\O)[C@@H](C)NCC(C)(C)CN[C@H](C)/C(C)=N/O`: the Potency entry was “inactive”.
On the same count and under the same terms, with `Cc1nc(C2CCCCC2)c(-c2ccc(S(N)(=O)=O)c(F)c2)o1` the entry was “inactive”; with `O=C(C1CCCCC1)N1CC(=O)N2CCCc3ccccc3C2C1` (configuration not stated), “inactive”.

The nature of another test: qHTS assay for measurement of the activity of small molecule inhibitors on Zika virus induced Caspase-3 activity in human astrocytoma cells (AID 1224859). The note with it: SNB-19 ZIKV-induced caspase-3/7, luminescence, 6 h; series mostly up to 45.7 µM. A digest of the protocol:
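In SNB-19 cells plated at 250 cells/well and grown 16-20 h, compounds were applied 1 h before ZIKV (2 FFU/cell). Six hours later caspase-3/7 luminescence was recorded.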
On to `Cc1nc(N)nc(N)c1-c1ccc(Cl)c(Cl)c1`, for which the call was inactive.
As for `CC(C)CCCC(C)NCCC(C)C` (configuration not stated), the outcome was inactive.
Turning to `O=C(c1ccco1)N1CCNCC1`, the outcome was inactive.
Still for that read-out and setting: in the case of `COc1cc2c(cc1OC)CN(C(=O)[C@H](C)N[C@@H](CCc1ccccc1)C(=O)O)[C@H](C(=O)O)C2` it was “inactive”; in that of `C/C(=N/NC(=O)c1ccncc1)C(=O)O`, “inactive”.
Same read-out and setting: with `Cc1cccc(OCC(O)CNC(C)(C)C)c1C` (configuration not stated) the entry was “inactive”; with `Nc1ccc(C(=O)N2CC3CC(CN(Cc4ccccc4)C3)C2)cc1`, “inactive”; with `CC(=O)N(CC(=O)N(C)C)c1ccccc1`, “inactive”.
Same read-out and setting: with `CCOC(=O)c1cc(=O)c2c(OCC(COc3cccc4oc(C(=O)OCC)cc(=O)c34)OC(=O)[C@@H](N)CCCCN)cccc2o1` the entry was “inactive”; with `C/C(=N\O)[C@@H](C)NCC(C)(C)CN[C@H](C)/C(C)=N/O`, “inactive”.
On to `Cc1nc(C2CCCCC2)c(-c2ccc(S(N)(=O)=O)c(F)c2)o1`, for which the molecule was called inactive.
